Test results as given in PubChem BioAssay AID1159580 (chemical genetic matrix, 2015).
Among all 5,500 compounds or so, about 2,000 (36%) were called active. Roughly 18% stayed inconclusive and do not appear here. No stated cut-off is given here; in the data, active means normalized growth mostly below about 0.91 (no sharp cut-off); inconclusive means no clear call, values can overlap the other calls; inactive means mostly above about 0.92. The list shows a part of the results.

Assay: chemical genetic growth profiling, strain panel (AID 1159580);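 further: tested at 20 µM; growth read once vehicle control cultures reached saturation at 30 °C; 1 = growth at the plate median or of vehicle wells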
Conditions: growth OD

Measured: normalized growth

CC1(C)C(=O)C=C[C@@]2(C)C1C[C@@H](O)[C@]1(C)C2CC[C@@]2(C)[C@H](c3ccoc3)OC(=O)[C@H]3O[C@]321 (stereo partly specified)
inactive: S. cerevisiae deletion strains, locus YJR066W, strain TOR1, stronger effect = lower value 0.938 | S. cerevisiae deletion strains, locus YKL009W, strain mrt4, stronger effect = lower value 0.95 | S. cerevisiae deletion strains, locus YKL068W, stronger effect = lower value 0.973 | S. cerevisiae deletion strains, locus YKL085W, strain MDH1 (second series), stronger effect = lower value 0.973 | S. cerevisiae deletion strains, locus YKL085W, strain MDH1, stronger effect = lower value 0.973 | S. cerevisiae deletion strains, locus YKL160W, strain elf1, stronger effect = lower value 1 | S. cerevisiae deletion strains, locus YKL190W, strain CNB1, stronger effect = lower value 0.983 | S. cerevisiae deletion strains, locus YKR001C, strain vps1, stronger effect = lower value 0.963 | S. cerevisiae deletion strains, locus YKR026C, strain gcn3, stronger effect = lower value 0.995 | S. cerevisiae deletion strains, locus YKR091W, strain srl3, stronger effect = lower value 0.989 | S. cerevisiae deletion strains, locus YLL001W, strain dnm1, stronger effect = lower value 1.01 | S. cerevisiae deletion strains, locus YLL026W, stronger effect = lower value 1 | S. cerevisiae deletion strains, locus YLL041C, strain sdh2, stronger effect = lower value 0.992 | S. cerevisiae deletion strains, locus YLR027C, strain aat2, stronger effect = lower value 1.02 | S. cerevisiae deletion strains, locus YLR039C, strain RIC1, stronger effect = lower value 0.972 | S. cerevisiae deletion strains, locus YLR058C, strain SHM2, stronger effect = lower value 0.959 | S. cerevisiae deletion strains, locus YLR102C, strain apc9, stronger effect = lower value 0.983 | S. cerevisiae deletion strains, locus YLR113W, strain HOG1, stronger effect = lower value 0.991 | S. cerevisiae deletion strains, locus YLR221C, strain rsa3, stronger effect = lower value 1 | S. cerevisiae deletion strains, locus YLR258W, strain gsy2, stronger effect = lower value 1.03 | S. cerevisiae deletion strains, locus YLR262C, strain YPT6 (second series), stronger effect = lower value 0.992 | S. cerevisiae deletion strains, locus YLR262C, strain YPT6, stronger effect = lower value 0.962 | S. cerevisiae deletion strains, locus YLR268W, strain sec22, stronger effect = lower value 0.952 | S. cerevisiae deletion strains, locus YLR320W, strain mms22, stronger effect = lower value 1.01 | S. cerevisiae deletion strains, locus YLR330W, strain CHS5, stronger effect = lower value 0.987 | S. cerevisiae deletion strains, locus YLR342W, strain FKS1 (second series), stronger effect = lower value 1.02 | S. cerevisiae deletion strains, locus YLR342W, strain FKS1, stronger effect = lower value 1.02 | S. cerevisiae deletion strains, locus YLR357W, strain rsc2, stronger effect = lower value 0.965 | S. cerevisiae deletion strains, locus YLR370C, strain arc18, stronger effect = lower value 0.996 | S. cerevisiae deletion strains, locus YLR371W, strain rom2, stronger effect = lower value 0.99 | S. cerevisiae deletion strains, locus YLR384C, strain iki3, stronger effect = lower value 1 | S. cerevisiae deletion strains, locus YLR418C, strain cdc73, stronger effect = lower value 0.933 | S. cerevisiae deletion strains, locus YML016C, strain PPZ1, stronger effect = lower value 0.98 | S. cerevisiae deletion strains, locus YML032C, strain rad52, stronger effect = lower value 0.971 | S. cerevisiae deletion strains, locus YML120C, strain ndi1, stronger effect = lower value 1 | S. cerevisiae deletion strains, locus YML124C, strain tub3, stronger effect = lower value 0.989 | S. cerevisiae deletion strains, locus YMR058W, strain fet3, stronger effect = lower value 0.996 | S. cerevisiae deletion strains, locus YMR078C, strain ctf18, stronger effect = lower value 0.982 | S. cerevisiae deletion strains, locus YMR125W, strain sto1, stronger effect = lower value 0.984 | S. cerevisiae deletion strains, locus YMR129W, stronger effect = lower value 1.01 | S. cerevisiae deletion strains, locus YMR205C, strain PFK2, stronger effect = lower value 0.999 | S. cerevisiae deletion strains, locus YMR223W, strain ubp8, stronger effect = lower value 0.997 | S. cerevisiae deletion strains, locus YMR231W, strain pep5, stronger effect = lower value 0.992 | S. cerevisiae deletion strains, locus YMR307W, strain GAS1, stronger effect = lower value 0.954 | S. cerevisiae deletion strains, locus YNL067W, strain RPL9B, stronger effect = lower value 1.01 | S. cerevisiae deletion strains, locus YNL071W, strain lat1, stronger effect = lower value 1 | S. cerevisiae deletion strains, locus YNL183C, strain NPR1, stronger effect = lower value 0.963 | S. cerevisiae deletion strains, locus YNL209W, strain ssb2, stronger effect = lower value 1 | S. cerevisiae deletion strains, locus YNL233W, strain BNI4, stronger effect = lower value 1.01 | S. cerevisiae deletion strains, locus YNL248C, strain rpa49, stronger effect = lower value 0.917 | S. cerevisiae deletion strains, locus YNL250W, strain rad50, stronger effect = lower value 1 | S. cerevisiae deletion strains, locus YNL271C, strain bni1, stronger effect = lower value 0.984 | S. cerevisiae deletion strains, locus YNL298W, strain CLA4, stronger effect = lower value 0.995 | S. cerevisiae deletion strains, locus YNL307C, strain MCK1, stronger effect = lower value 0.989 | S. cerevisiae deletion strains, locus YNL322C, strain KRE1 (second series), stronger effect = lower value 1.01 | S. cerevisiae deletion strains, locus YNR049C, strain mso1, stronger effect = lower value 0.993 | S. cerevisiae deletion strains, locus YNR052C, strain pop2, stronger effect = lower value 0.992 | S. cerevisiae deletion strains, locus YOL012C, strain htz1 0.797 | S. cerevisiae deletion strains, locus YOL147C, strain pex11, stronger effect = lower value 0.997 | S. cerevisiae deletion strains, locus YOR001W, strain rrp6, stronger effect = lower value 0.986 | S. cerevisiae deletion strains, locus YOR061W, strain CKA2, stronger effect = lower value 0.952 | S. cerevisiae deletion strains, locus YOR069W, strain VPS5, stronger effect = lower value 0.992 | S. cerevisiae deletion strains, locus YOR070C, strain gyp1, stronger effect = lower value 1.03 | S. cerevisiae deletion strains, locus YOR080W, strain dia2, stronger effect = lower value 1.01 | S. cerevisiae deletion strains, locus YOR083W, strain WHI5, stronger effect = lower value 1 | S. cerevisiae deletion strains, locus YOR106W, strain vam3, stronger effect = lower value 0.996 | S. cerevisiae deletion strains, locus YOR136W, strain idh2, stronger effect = lower value 0.975 | S. cerevisiae deletion strains, locus YOR144C, strain elg1, stronger effect = lower value 0.986 | S. cerevisiae deletion strains, locus YOR184W, strain ser1, stronger effect = lower value 0.896 | S. cerevisiae deletion strains, locus YOR231W, strain MKK1, stronger effect = lower value 0.954 | S. cerevisiae deletion strains, locus YOR265W, strain rbl2, stronger effect = lower value 1.01 | S. cerevisiae deletion strains, locus YOR270C, strain vph1, stronger effect = lower value 0.97 | S. cerevisiae deletion strains, locus YOR290C, strain snf2, stronger effect = lower value 1 | S. cerevisiae deletion strains, locus YOR316C, strain cot1, stronger effect = lower value 0.985 | S. cerevisiae deletion strains, locus YPL051W, strain arl3, stronger effect = lower value 1.02 | S. cerevisiae deletion strains, locus YPL078C, strain atp4, stronger effect = lower value 1 | S. cerevisiae deletion strains, locus YPL106C, strain sse1, stronger effect = lower value 1.03 | S. cerevisiae deletion strains, locus YPL240C, strain hsp82, stronger effect = lower value 1 | S. cerevisiae deletion strains, locus YPL241C, strain CIN2, stronger effect = lower value 0.98 | S. cerevisiae deletion strains, locus YPL256C, strain CLN2, stronger effect = lower value 0.945 | S. cerevisiae deletion strains, locus YPR119W, strain clb2, stronger effect = lower value 0.985 | S. cerevisiae deletion strains, locus YPR141C, strain kar3, stronger effect = lower value 0.985 | S. cerevisiae deletion strains, locus YPR163C, strain tif3, stronger effect = lower value 0.98 | S. cerevisiae deletion strains, locus YPR167C, strain met16, stronger effect = lower value 0.99 | S. cerevisiae deletion strains, strain wtn01, stronger effect = lower value 0.96 | S. cerevisiae strains, strain wild type, stronger effect = lower value 0.97
